This is an account of results in PubChem BioAssay (NCATS).

Where “and” joins values, the source holds several entries; their conditions need not be identical. Equal entries are not always repeated. Records with an inconclusive call do not appear. Calls of active or inactive are those of the source. Unless noted, the call rests on the fitted dose curve; in most records, active means well fitted curve in the direction sought with a large enough effect; inconclusive means small, poorly fitted or top-dose-only effect, or another doubt; inactive means no such curve, though single readings can be large; an effect the other way counts as inactive or inconclusive.

Assay [1] is described as follows: qHTS Assay for Lipid Storage Modulators (AID 1519; calls by dose curve). The conditions noted are these: Drosophila S3 cells, BODIPY lipid droplet/cell ratio, laser cytometry, cells loaded with oleic acid. The method in brief:
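Cells seeded at 5,000 per well were treated with compounds over a concentration series and loaded with oleic acid (400 uM, as added). Lipid droplet fluorescence (488 nm excitation, 500-530 nm channel) was read by laser-scanning cytometry and normalized to 20 uM Triacsin C.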
(In general: In qHTS, concentration-response curves come from the screen itself.)

In assay [2] the target is Alpha-galactosidase A (Homo sapiens) (UniProt P06280). In words: Counterscreen for Glucocerebrosidase Inhibitors: qHTS Assay for Human alpha-Galactosidase at pH 4.5 (AID 992). Further: 0% is about no effect. The method in brief:
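Enzyme at 2 nM final was combined with compound (0.7 nM to 77 uM) and 80 uM 4-methylumbelliferyl alpha-D-galactopyranoside in 50 mM citric acid, 0.005% Tween-20, pH 4.5. After 20 min at room temperature, fluorescence was read (Ex 365/Em 440 nm); AC50 came from Hill fits.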
On the technique in general: The purpose of a counterscreen is to sort out artefacts and off-target activity.

In assay [3] the target is alpha-glucosidase (Oryza sativa, rice) (UniProt Q653V4). In words: Counterscreen for Glucocerebrosidase Inhibitors: qHTS Assay for Rice alpha-Glucosidase at pH 5.0 (AID 997).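 Further: 0% = full activity with enzyme and -100% = basal without enzyme.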 The method in brief: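 Rice alpha-glucosidase (4 nM final) with 400 uM 4-methylumbelliferyl-alpha-D-glucopyranoside in citrate buffer pH 5.0, 20 min at room temperature, stopped at pH 10; fluorescence 365/440 nm, compounds 0.7 nM–77 uM, AC50 from Hill fits.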

Assay [4] concerns the target DNA repair nuclease/redox regulator APEX1 (Homo sapiens) (UniProt P27695). Briefly: qHTS Validation Assay for Inhibitors of the Human Apurinic/apyrimidinic Endonuclease 1 (APE1) (AID 1705;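 further: TAMRA fluorescence gain over two minutes as APE1 cuts a quenched THF abasic duplex; on the % scale 0 is the no-effect control and ±100 the full control effect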). The method in brief:
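Substrate: 50 nM final fluorophore/quencher THF-abasic duplex. Enzyme preincubated with compounds 15 min, RT. Progress derived from fluorescence difference, third minus first kinetic read.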

The target in assay [5] is Endonuclease 4 (Escherichia coli (strain K12)) (UniProt P0A6C1). Briefly: Counterscreen for APE1 Inhibitors: qHTS Validation Assay for Inhibitors of Endonuclease IV (AID 1708). Further: on the % scale 0 is the no-effect control and ±100 the full control effect. The method in brief: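 qHTS concentration-response format; LOPAC1280 tested under APE1-screen conditions. 2 nM enzyme, 15 min compound preincubation at RT, then 50 nM TAMRA/BHQ-2 abasic substrate; kinetic fluorescence read, three reads at 60 s intervals.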

Assay [6] in a line: qHTS for differential inhibitors of proliferation of Plasmodium falciparum line 7G8 (AID 1815).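 Further: parasite growth measured after three days of incubation; plate controls were vehicle wells for no effect and reference inhibitor wells for full effect.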
Assay [7] is described as follows: qHTS for differential inhibitors of proliferation of Plasmodium falciparum line GB4 (AID 1816).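 Further: parasite growth measured after 72 h incubation; 0% = vehicle DMSO and -100% = reference inhibitor.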 The conditions noted are these: Potency: Plasmodium falciparum GB4 proliferation inhibition.
The nature of assay [8]: qHTS for differential inhibitors of proliferation of Plasmodium falciparum line 3D7 (AID 1876). Further: potency means the concentration at half of the fitted maximal effect.
A short description of assay [9]: qHTS for differential inhibitors of proliferation of Plasmodium falciparum line D10 (AID 1877).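 Further: parasites grown with compound for 72 h before DNA staining; plate controls were vehicle wells for no effect and reference inhibitor wells for full effect.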
Assay [10] is described as follows: qHTS for differential inhibitors of proliferation of Plasmodium falciparum line Dd2 (AID 1882).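 Further: plate controls were DMSO vehicle for no effect and 0.29 µM artemisinin for full effect; nearly all actives have a fitted effect of over 65% in size.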 The conditions noted are these: Potency: Plasmodium falciparum Dd2 proliferation inhibition. The method in brief: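 Dd2-infected erythrocytes (0.3% parasitemia, 2.5% hematocrit final) incubated with compound 72 h at 37 C, 5% CO2; lysed with saponin/Triton buffer containing SYBR Green I, incubated overnight in the dark, then read by fluorescence (485/535 nm). Normalized to 0.29 uM artemisinin and DMSO.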

Assay [11] can be described thus: qHTS for differential inhibitors of proliferation of Plasmodium falciparum line W2 (AID 1883).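 Further: parasites grown with compound for 72 h before lysis and staining.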 Further: potency means the concentration at half of the fitted maximal effect.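 On activity change, negative = inhibition: 0% = vehicle wells and -100% = control inhibitor wells.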 The following applies: Potency: Plasmodium falciparum W2 proliferation inhibition.
Assay [12] in a line: qHTS for differential inhibitors of proliferation of Plasmodium falciparum line HB3 (AID 1886).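 Further: parasites grown with compound for 72 h before SYBR Green readout; plate controls were vehicle for no effect and reference inhibitor for full effect.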 The following applies: Potency: Plasmodium falciparum HB3 proliferation inhibition.
Assay [13] concerns the target Ferritin light chain (Equus caballus) (UniProt P02791). In words: qHTS Validation Assay for Identification of Novel General Anesthetics (AID 2323). Further: on the % scale 0 is the no-effect control and ±100 the full control effect. The method in brief:
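Normalized fluorescence response, scaled between free 1-AMA and 1-AMA/apoferritin complex, fitted to a four-parameter Hill equation for concentration-effect values. Binding mix: 10 uM horse-spleen apoferritin, 50% saturated 1-AMA in PBS; read 380/535 nm after 10 min.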

The target in assay [14] is ATP-dependent DNA helicase Q1 (Homo sapiens) (UniProt P46063). Briefly: qHTS Validation Assay for Inhibitors of RecQ-Like Dna Helicase 1 (RECQ1) (AID 2353).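 Further: plate controls were DMSO vehicle for no effect and enzyme-free control for full effect.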 The method in brief: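 50 nM RECQ1T1 preincubated 15 min with compound in Tris pH 8.0 buffer with MgCl2, DTT, Tween-20 and 2.5 ug/ml poly(dI-dC); started with 200 nM TAMRA/BHQ-2 forked duplex and 2 mM ATP. Unwinding read as fluorescence (525/598 nm), two reads 2 h apart.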
Sequence of ATP-dependent DNA helicase Q1 (Homo sapiens) (P46063 whole entry, looked up): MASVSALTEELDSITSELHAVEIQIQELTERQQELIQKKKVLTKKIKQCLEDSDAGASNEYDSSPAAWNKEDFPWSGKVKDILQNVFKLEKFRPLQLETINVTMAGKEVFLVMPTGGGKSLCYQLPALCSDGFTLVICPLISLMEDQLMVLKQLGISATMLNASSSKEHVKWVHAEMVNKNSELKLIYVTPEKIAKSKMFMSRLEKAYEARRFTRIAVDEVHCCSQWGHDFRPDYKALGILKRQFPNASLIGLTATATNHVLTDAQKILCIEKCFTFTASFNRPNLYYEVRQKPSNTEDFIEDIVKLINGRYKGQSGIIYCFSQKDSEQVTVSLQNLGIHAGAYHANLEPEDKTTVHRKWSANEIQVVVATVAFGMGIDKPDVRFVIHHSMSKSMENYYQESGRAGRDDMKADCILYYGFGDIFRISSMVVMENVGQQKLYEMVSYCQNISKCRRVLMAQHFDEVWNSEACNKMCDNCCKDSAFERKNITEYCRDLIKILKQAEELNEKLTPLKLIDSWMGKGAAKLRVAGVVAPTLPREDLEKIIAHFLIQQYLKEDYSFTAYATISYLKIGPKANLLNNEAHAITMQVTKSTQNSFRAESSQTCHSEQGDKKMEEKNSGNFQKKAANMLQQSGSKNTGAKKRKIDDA

In assay [15] the target is RecQ-like DNA helicase BLM (Homo sapiens) (UniProt P54132). Briefly: qHTS Validation Assay for Inhibitors of Bloom's syndrome helicase (BLM) (AID 2364).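 Further: plate controls were DMSO vehicle for no effect and enzyme-free control for full effect.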 The method in brief: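 Forked 20-bp duplex substrate (200 nM, TAMRA/BHQ-2) plus 2 mM ATP added after 15 min compound preincubation with 50 nM enzyme, pH 8.0, poly(dI-dC) 2.5 ug/ml. Strand separation followed by fluorescence (525/598 nm) over 2 h, normalized to enzyme-free and DMSO controls.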
Sequence of RecQ-like DNA helicase BLM (Homo sapiens) (P54132 whole entry, looked up): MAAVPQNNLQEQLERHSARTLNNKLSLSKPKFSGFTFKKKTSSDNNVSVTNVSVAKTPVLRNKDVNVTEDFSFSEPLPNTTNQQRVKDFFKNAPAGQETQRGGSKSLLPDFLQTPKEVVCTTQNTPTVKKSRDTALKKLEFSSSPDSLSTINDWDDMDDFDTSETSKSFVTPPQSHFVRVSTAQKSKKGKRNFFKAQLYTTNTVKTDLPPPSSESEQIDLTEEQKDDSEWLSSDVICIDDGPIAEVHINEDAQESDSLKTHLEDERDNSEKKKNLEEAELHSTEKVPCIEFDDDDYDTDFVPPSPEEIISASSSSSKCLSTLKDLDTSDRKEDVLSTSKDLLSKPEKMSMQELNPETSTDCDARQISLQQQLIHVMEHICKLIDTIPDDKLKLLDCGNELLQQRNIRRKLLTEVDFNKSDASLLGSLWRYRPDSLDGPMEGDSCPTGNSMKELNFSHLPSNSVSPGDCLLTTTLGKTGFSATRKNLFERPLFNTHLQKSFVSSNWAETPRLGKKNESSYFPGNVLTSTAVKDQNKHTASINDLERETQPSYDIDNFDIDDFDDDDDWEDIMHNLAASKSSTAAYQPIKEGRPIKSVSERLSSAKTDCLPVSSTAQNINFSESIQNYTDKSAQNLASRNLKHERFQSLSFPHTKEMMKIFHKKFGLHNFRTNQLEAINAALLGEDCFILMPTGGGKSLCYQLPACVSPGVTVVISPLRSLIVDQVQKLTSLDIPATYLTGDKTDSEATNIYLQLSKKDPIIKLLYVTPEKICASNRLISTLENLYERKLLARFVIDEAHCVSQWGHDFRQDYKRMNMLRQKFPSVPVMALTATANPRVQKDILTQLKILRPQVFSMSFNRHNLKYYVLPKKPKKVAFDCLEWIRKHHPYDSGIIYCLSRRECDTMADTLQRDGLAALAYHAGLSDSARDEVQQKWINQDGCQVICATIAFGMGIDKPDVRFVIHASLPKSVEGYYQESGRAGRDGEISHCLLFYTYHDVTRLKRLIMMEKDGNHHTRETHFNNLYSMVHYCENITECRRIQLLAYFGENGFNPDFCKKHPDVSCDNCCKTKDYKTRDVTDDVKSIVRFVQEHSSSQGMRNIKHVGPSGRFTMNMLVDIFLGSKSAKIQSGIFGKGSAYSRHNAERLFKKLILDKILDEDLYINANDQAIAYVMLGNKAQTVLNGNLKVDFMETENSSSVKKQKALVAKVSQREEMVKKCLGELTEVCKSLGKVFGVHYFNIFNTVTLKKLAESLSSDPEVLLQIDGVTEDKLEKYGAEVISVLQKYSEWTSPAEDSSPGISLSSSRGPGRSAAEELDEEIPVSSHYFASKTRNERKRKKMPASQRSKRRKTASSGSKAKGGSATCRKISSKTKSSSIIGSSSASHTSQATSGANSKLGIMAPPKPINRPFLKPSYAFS

A short description of assay [16]: Cell Viability - LYMP1-002 - Assay at 24 hr (AID 993). Further: on the % scale 0 is the no-effect control and ±100 the full control effect. The method in brief:
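Human lymphoblastoid LYMP1-002 cells (2500/well) treated 24 h at 37 °C; viability as intracellular ATP by CellTiter-Glo luminescence. Tetraoctylammonium bromide as positive control; AC50 from Hill-equation fits of qHTS concentration-response.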

Assay [17] can be described thus: Cell Viability - LYMP1-002 - Assay at 40 hr (AID 994).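 Further: 0% = DMSO only and full inhibition = 92 µM tetraoctylammonium bromide; nearly all actives have a fitted effect of over 60% in size.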 The method in brief:
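LYMP1-002 human lymphoblastoid cells (2500/well, complete medium) were treated with compounds for 40 hr at 37 C. Intracellular ATP was measured by CellTiter-Glo luminescence, and AC50 values came from Hill-equation fits of concentration-response data; tetraoctylammonium bromide was the positive control.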

Assay [18] can be described thus: Validation of Assay for Modulators of Lamin A Splicing (AID 1459; active means well fitted curve in the direction sought with a large enough effect in the signal ratio; the % refers to the signal ratio;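 further: cells exposed to compound for two days before reading; 0% is about no effect; ratio rise marks activators and ratio drop marks inhibitors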). The method in brief:
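Dual-reporter HeLa S3 line (lamin A-EGFP minigene, DsRed2) treated with compounds 48 hrs, 0.5% DMSO final. Endpoint: EGFP/DsRed2 total intensity ratio from laser-scanning microplate cytometry.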

Where [19] appears, read: measured here: cell count channel max response.
The mark [20] stands for this setting: measured here: lipid channel max response.

Sequence of Alpha-galactosidase A (Homo sapiens) (P06280 whole entry, looked up): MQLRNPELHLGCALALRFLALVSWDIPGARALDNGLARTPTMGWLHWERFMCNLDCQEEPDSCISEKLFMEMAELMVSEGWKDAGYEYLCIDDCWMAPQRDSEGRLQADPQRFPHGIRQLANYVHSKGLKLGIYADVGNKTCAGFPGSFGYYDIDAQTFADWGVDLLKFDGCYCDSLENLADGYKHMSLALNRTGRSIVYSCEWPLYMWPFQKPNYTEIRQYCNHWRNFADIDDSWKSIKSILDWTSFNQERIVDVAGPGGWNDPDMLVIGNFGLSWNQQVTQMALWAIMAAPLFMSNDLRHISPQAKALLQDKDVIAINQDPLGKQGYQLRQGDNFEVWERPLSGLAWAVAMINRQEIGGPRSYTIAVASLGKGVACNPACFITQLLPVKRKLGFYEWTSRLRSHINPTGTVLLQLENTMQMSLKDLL
Sequence of Ferritin light chain (Equus caballus) (P02791 2-175 limits assumed): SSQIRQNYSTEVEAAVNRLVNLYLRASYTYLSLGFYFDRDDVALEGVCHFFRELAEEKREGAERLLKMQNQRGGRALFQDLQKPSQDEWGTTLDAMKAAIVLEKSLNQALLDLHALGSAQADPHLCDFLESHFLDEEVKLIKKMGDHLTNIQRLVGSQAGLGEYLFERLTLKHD
Sequence of DNA repair nuclease/redox regulator APEX1 (Homo sapiens) (P27695 whole entry, looked up): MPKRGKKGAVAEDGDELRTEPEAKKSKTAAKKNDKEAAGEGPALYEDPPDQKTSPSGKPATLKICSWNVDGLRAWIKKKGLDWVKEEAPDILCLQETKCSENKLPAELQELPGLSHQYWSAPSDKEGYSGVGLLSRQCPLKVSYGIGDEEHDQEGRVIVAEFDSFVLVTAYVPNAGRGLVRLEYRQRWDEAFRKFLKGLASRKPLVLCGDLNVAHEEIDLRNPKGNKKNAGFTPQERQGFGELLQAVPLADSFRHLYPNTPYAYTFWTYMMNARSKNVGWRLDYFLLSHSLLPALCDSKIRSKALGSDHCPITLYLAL

On to `COc1ccc2c3c1OC1C[C@@H](O)C=C[C@@]31CCN(C)C2` (stereo not given in full), for which the activity change, negative = inhibition in [1] (at 25.7 µM (top of the series)) is -1.59% (inactive); in assay [1] (at 57.5 µM (top of the series)), -3.75% (inactive). Moreover, the max response in [1] (setting [19]) is 1.47% and -27.6%; in [1] (setting [20]), -1.31% and -11.1%.
Regarding `COc1ccc(-c2coc3cc(O)ccc3c2=O)cc1`, the activity change, negative = inhibition in assay [1] (at 57.5 µM (top of the series)) was -1.11% (inactive). Besides, the max response in [1] (setting [19]) turned out to be 3.06%; in [1] (setting [20]), 2.76%.
As to `NCCS`, the result in assay [2], in assay [3], in assay [4], in [5], in [13] and in [14] was inactive. In [1] (at 57.5 µM (top of the series)), the activity change, negative = inhibition was 0.57% (inactive). Also, the results for the max response in assay [1] (setting [19]) and in assay [1] (setting [20]) were -11.3% and -9.57%, respectively. In addition, the Potency result in [6], in [7], in assay [8], in assay [9], in assay [10] and in assay [11] was “inactive” throughout. In addition, in assay [12], the Potency entry was “inactive”.
As for `CCCCCCCCCCCC1=C(O)C(=O)C=C(O)C1=O`, the activity change, negative = inhibition in assay [1] (at 57.5 µM (top of the series)) was 11.6% (inactive) and 5.79% (inactive). Also, the max response was 14.8% and -11.9% in [1] (setting [19]); 24.3% and -12.6% in assay [1] (setting [20]).
In the case of `CC(=O)CCCCn1c(=O)c2c(ncn2C)n(C)c1=O`, the call in assay [2], in assay [3], in assay [4], in assay [13] and in [14] was inactive. In addition, the activity change, negative = inhibition in assay [1] (at 25.7 µM (top of the series)) is -2.17% (inactive); in [1] (at 57.5 µM (top of the series)), 7.3% (inactive). Further, the max response in assay [1] (setting [19]) was 6.56% and 15.7%; in assay [1] (setting [20]) it was 4.54% and 26.5%. Further, the Potency result in [6], in assay [7], in [8], in [9], in assay [10] and in assay [11] was “inactive” each time. For the same compound, the Potency result in [12] and in assay [15] was “inactive” throughout.
For `CCN(CC)CCOC(=O)c1ccc(N)cc1`, the outcome in assay [2], in [3], in assay [4], in [13] and in assay [14] was inactive. Further, the activity change, negative = inhibition was -0.292% (inactive) in assay [1] (at 25.7 µM (top of the series)) and 1.41% (inactive) in [1] (at 57.5 µM (top of the series)). For the same compound, the max response is 4.92% and -22.1% in [1] (setting [19]); 5.47% and -19.5% in assay [1] (setting [20]). For the same compound, the Potency result in assay [6], in assay [7], in [8], in assay [9], in assay [10] and in assay [12] was “inactive” each time.
Take `O=c1cc(-c2ccccc2)oc2cc(O)cc(O)c12`: the activity change, negative = inhibition is -11.6% (inactive) in assay [1] (at 25.7 µM (top of the series)); 1.96% (inactive) and -20.6% (inactive) in assay [1] (at 57.5 µM (top of the series)). Besides, the max response is -13.1% and 8.12% and 6.97% in [1] (setting [19]); -20.8% and 15.3% and -13.5% in [1] (setting [20]).
Consider `O=c1c(-c2ccc(O)cc2)coc2cc(O)ccc12`, for which the outcome in assay [2], in [3], in [18], in assay [4], in assay [5] and in assay [13] was inactive. In assay [14], the compound was classed as inactive. The Potency result in assay [16], in [17], in [6], in assay [7], in [8] and in assay [9] was “inactive” throughout. The Potency result in assay [10], in assay [11] and in assay [12] was “inactive” in each case. In [1] (at 57.5 µM (top of the series)), the activity change, negative = inhibition was 2.37% (inactive) and 2.36% (inactive) and 1.08% (inactive). Further, the max response in [1] (setting [19]) was 20.5% and -6.62% and -6.98%; in [1] (setting [20]) it was 24.2% and -1.3% and -6.64%.
As for `COc1ccccc1N1CCN(CCCNc2cc(=O)n(C)c(=O)n2C)CC1`, the result in assay [2], in assay [3], in [4], in assay [5], in assay [13] and in assay [14] was inactive. The activity change, negative = inhibition is 0.233% (inactive) in [1] (at 25.7 µM (top of the series)) and 1.54% (inactive) in assay [1] (at 57.5 µM (top of the series)). Also, the max response in assay [1] (setting [19]) was -9.35% and -6.19%; in [1] (setting [20]), -9.3% and -4.74%. In addition, the Potency result in [6] and in assay [10] was “inactive” throughout. For the same compound, the Potency in [8] and in [11] was 10 µM (active) in each case.
Consider `NC(N)=Nc1nc(CSCC/C(N)=N/S(N)(=O)=O)cs1`, for which the outcome in [2], in assay [3], in assay [4], in assay [5], in assay [13] and in [14] was inactive. For the same compound, the activity change, negative = inhibition in assay [1] (at 25.7 µM (top of the series)) is -0.328% (inactive); in assay [1] (at 57.5 µM (top of the series)) it was 0.654% (inactive). Further, the max response in [1] (setting [19]) was 10.2% and -8.15%; in [1] (setting [20]), 9.12% and -7.51%. Besides, the Potency result in assay [6], in [7], in assay [8], in [9], in [10] and in assay [11] was “inactive” each time. Besides, the Potency entry in assay [12] is “inactive”.
On to `COc1ccc(C2Sc3ccccc3N(CCN(C)C)C(=O)C2OC(C)=O)cc1` (stereo not given), for which the activity change, negative = inhibition in [1] (at 57.5 µM (top of the series)) was 6.14% (inactive). The max response in assay [1] (setting [19]) was determined as 15.8%; in [1] (setting [20]) it was 23.3%.
